The values that follow come from PubChem BioAssay (NCATS).

Values joined by “and” are separate entries in the source; they are usually repeats but may differ in a detail not shown here. Equal values may be shown once. Unmarked numbers belong to inactive results. Inconclusive results are not listed. Where a structure was tested more than once in an assay, its records may differ in their call. Active and inactive are the calls of the source. Unless noted, the call rests on the fitted dose curve; in most records, active means well fitted curve in the direction sought with a large enough effect; inconclusive means small, poorly fitted or top-dose-only effect, or another doubt; inactive means no such curve, though single readings can be large; an effect the other way counts as inactive or inconclusive.

Assay [1] concerns WaGa. Put plainly: qHTS assay to identify novel small-molecules to repurpose for Merkel cell carcinoma treatment (AID 1296009). Further: nearly all actives have a fitted effect of over 60% in size. Further: potency means the concentration at half of the fitted maximal effect. The conditions noted are these: MCC and control cell lines, CellTiter-Glo viability, 72 h; series mostly up to 46 µM. Put shortly: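 Dose-response viability screen; 72 hr exposure at 37 degree celsius; CellTiter-Glo added, 10 min room temperature, luminescence read; RLUs scaled between no-cell and DMSO wells.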
A general note: In qHTS, concentration-response curves come from the screen itself.

For assay [2], the system named is C33A. Put plainly: Primary qHTS to identify gynecologic anti-cancer compounds using libraries of approved drugs and bioactive compounds (AID 1345084). Further: nearly all actives have a fitted effect of over 55% in size. Further: potency means the concentration at half of the fitted maximal effect. To be noted: Gynecologic cancer cell panel viability, ATPlite luminescence, 48 h; series mostly up to 57.5 µM. The method, boiled down: (§1)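 48 h compound exposure at 37 C, 5% CO2; five-point qHTS. ATPlite luminescence readout of cell ATP.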

The test system of assay [3] is CASKI. Described as above. The conditions noted are these: Gynecologic cancer cell panel viability, ATPlite luminescence, 48 h; series mostly up to 57.5 µM. Put shortly: as §1
Assay [4] deals with Es-2. Described as above. The conditions noted are these: Gynecologic cancer cell panel viability, ATPlite luminescence, 48 h; series mostly up to 57.5 µM. The method, boiled down:
as §1
On the technique in general: ATP-based viability assays read luminescence as a measure of living cells.

The test system of assay [5] is Hek293T. The description is as above. To be noted: Gynecologic cancer cell panel viability, ATPlite luminescence, 48 h, control line for the selectivity index; series mostly up to 57.5 µM. The method, boiled down: as §1
Assay [6] concerns JEG-3. The description is as above. To be noted: Gynecologic cancer cell panel viability, ATPlite luminescence, 48 h; series mostly up to 57.5 µM. The method, boiled down:
as §1

The subject of assay [7] is OV90. The description is as above. The conditions noted are these: Gynecologic cancer cell panel viability, ATPlite luminescence, 48 h; series mostly up to 57.5 µM. The method, boiled down:
as §1

The test system of assay [8] is PA-1. The assay is described as above. The conditions noted are these: Gynecologic cancer cell panel viability, ATPlite luminescence, 48 h; series mostly up to 57.5 µM. The method, boiled down:
as §1

Assay [9] deals with Tov-21-G. Described as above. To be noted: Gynecologic cancer cell panel viability, ATPlite luminescence, 48 h; series mostly up to 57.5 µM. Put shortly:
as §1

In assay [10] the test system is Tov112D. The description is as above. To be noted: Gynecologic cancer cell panel viability, ATPlite luminescence, 48 h; series mostly up to 57.5 µM. The method, boiled down: as §1
In assay [11] the test system is astro. Put plainly: Drug repurposing screens with cells derived from glioblastoma tumor samples (AID 1345199). Further: nearly all actives have a fitted effect of over 40% in size. Further: potency means the concentration at half of the fitted maximal effect. On activity, negative = cell killing: on the % scale 0 is the no-effect control and ±100 the full control effect. To be noted: viability, ATP luminescence, 48 h; series mostly up to 45.9 µM. The method, boiled down: (§2)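 Primary testing used CD133+ neurospheres from four GBM patients, seven concentrations, 48 h exposure and ATP-based viability; confirmation added three slower-growing patient lines.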

The nature of assay [12]: qHTS assay to identify inhibitors of the type 1 interferon - major histocompatibility complex class I in skeletal muscle: Counter screen cell viability and HiBit confirmation (AID 1347412). Further: potency means the concentration at half of the fitted maximal effect; nearly all actives have a fitted effect of over 60% in size. The conditions noted are these: iHSKM muscle cells + IFN-b, HiBiT or CellTiter-Glo, 24 h. Put shortly: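 CRISPR HLA-B*08:01-HiBit immortalized human myoblasts (C25cl48) stimulated with 4 ng/ml IFN-beta and compounds (12-point 1:3, top 46 uM final) for 24 h at 37 C. Duplicate plates read by HiBit lytic luminescence or CellTiter Glo ATP.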

Assay [13] is described as follows: qHTS assay for small molecule activators of the human pregnane X receptor (PXR) signaling pathway (AID 720659; call rule not given here; further: 0% is about no effect).
Assay [14] relates to HeLa. In words: Primary qHTS to identify gynecologic anti-cancer compounds using libraries of approved drugs and bioactive compounds (AID 1345084). Further: nearly all actives have a fitted effect of over 55% in size. Further: potency means the concentration at half of the fitted maximal effect. The conditions noted are these: Gynecologic cancer cell panel viability, ATPlite luminescence, 48 h; series mostly up to 57.5 µM. The method, boiled down: as §1
In assay [15] the test system is SKOV3. The assay is described as above. The conditions noted are these: Gynecologic cancer cell panel viability, ATPlite luminescence, 48 h; series mostly up to 57.5 µM. Put shortly: as §1
A short description of assay [16]: Drug repurposing screens with cells derived from glioblastoma tumor samples (AID 1345199). Further: nearly all actives have a fitted effect of over 40% in size. Further: potency means the concentration at half of the fitted maximal effect. On activity, negative = cell killing: on the % scale 0 is the no-effect control and ±100 the full control effect. To be noted: GBM patient neurospheres viability, ATP luminescence, 48 h. Put shortly:
as §2

Assay [17] concerns CAOV3. In words: Primary qHTS to identify gynecologic anti-cancer compounds using libraries of approved drugs and bioactive compounds (AID 1345084). Further: nearly all actives have a fitted effect of over 55% in size. Further: potency means the concentration at half of the fitted maximal effect. The conditions noted are these: Gynecologic cancer cell panel viability, ATPlite luminescence, 48 h; series mostly up to 57.5 µM. The method, boiled down:
as §1

[18] abbreviates: at 45.9 µM (top of the series), tumour line B.
The mark [19] stands for this setting: at 45.9 µM (top of the series), tumour line D.
Where [20] appears, read: at 46.1 µM (top of the series), tumour line C.
[21] abbreviates: at 46 µM (top of the series), tumour line A.

With `CN(C)c1ccc2nc3ccc(=[N+](C)C)cc-3sc2c1`, the Potency was 1.87 µM (active) and 1.19 µM (active) in [1]; 1120 nM (active) in assay [2]; 7080 nM (active) in [3]; 1780 nM (active) in assay [4]; 14100 nM (active) in assay [5]; 2000 nM (active) in [6]. For the same molecule, the Potency in assay [7] is 12600 nM (active); in assay [8] it was 891 nM (active); in assay [9] it was 10000 nM (active); in assay [10] it was 6.31 µM (active); in assay [11], 5.01 µM (active); in [12] (Viability), 15700 nM (active). In assay [13], the result was inactive.

As for `CC(C)c1nc(CN(C)C(=O)N[C@H](C(=O)N[C@@H](Cc2ccccc2)C[C@H](O)[C@H](Cc2ccccc2)NC(=O)OCc2cncs2)C(C)C)cs1`, the Potency result in [1], in assay [2], in assay [3], in assay [4], in assay [14] and in [5] was “inactive” throughout. Besides, the Potency entry in assay [6], in [7], in [8], in assay [15], in assay [9] and in [10] was “inactive” each time. The Potency result in assay [11] is “inactive”. Further, the activity, negative = cell killing in assay [16] (setting [18]) was -7.95% and -4.95%; in assay [16] (setting [19]) it was -23.9% and -23.8%; in [16] (setting [20]), -26.2% and -16%. Also, the Potency in assay [16] (tumour line A) is 17800 nM (active).

`O=C(NC(Cc1cc(=O)[nH]c2ccccc12)C(=O)O)c1ccc(Cl)cc1` (stereo unspecified): the Potency entry in assay [1], in assay [2], in assay [3], in [4], in assay [14] and in [5] was “inactive” each time. In addition, the Potency result in assay [6], in [7], in assay [8], in assay [15], in assay [9] and in [10] was “inactive” throughout. Moreover, in assay [11], the Potency entry was “inactive”. The activity, negative = cell killing in assay [16] (setting [18]) is -5.33%; in [16] (setting [19]) it was 4.89%; in assay [16] (setting [21]), -9.81%; in assay [16] (setting [20]) it was -15.5%.

For `Cc1nc2n(c(=O)c1CCN1CCC(c3noc4cc(F)ccc34)CC1)CCCC2`, the Potency entry in assay [1], in assay [17], in [3], in assay [4], in [14] and in assay [5] was “inactive” in each case. Moreover, the Potency entry in assay [6], in assay [7], in [8], in assay [15], in assay [9] and in assay [10] was “inactive” throughout. In addition, the Potency result in assay [11] was “inactive”. In addition, the activity, negative = cell killing is -28.4% in [16] (setting [18]) and -9.67% in assay [16] (setting [20]). Besides, the values for the Potency in [16] (tumour line A) and in assay [16] (tumour line D) were 3550 nM (active) and 11200 nM (active), respectively.

`O=C(NCC1CCCCN1)c1cc(OCC(F)(F)F)ccc1OCC(F)(F)F` (stereo unspecified): the Potency result in [1], in assay [2], in assay [3], in [4], in assay [14] and in assay [5] was “inactive” each time. Besides, the Potency result in assay [6], in assay [7], in [8], in assay [9] and in [10] was “inactive” each time. Moreover, the values for the activity, negative = cell killing in assay [16] (setting [21]) and in [16] (setting [20]) were 20.5% and -6.86%, respectively.

As for `CC(C)C[C@H](NC(=O)[C@H](Cc1ccccc1)NC(=O)c1cnccn1)B(O)O`, the Potency in assay [1] is 16.8 nM (active); in assay [2], 100 nM (active); in assay [14], 316 nM (active); in [7] it was 44.7 nM (active); in assay [15], 501 nM (active); in [10], 2 µM (active) and 2.24 µM (active). The Potency in assay [11] was 501 nM (active) and 316 nM (active); in [12] (HiBiT), 31.3 nM (active). In addition, the Potency entry in [6] is “inactive”.
